Results as given in publication PMC11102866, “Nucleosome-bound NR5A2 structure reveals pioneer factor mechanism by DNA minor groove anchor competition”.
Substitutions are numbered along the chain they refer to. Numbers in names are those of the source.

B1: 132 (nucleosome)
DNA 1: ATCCTGGAGAATCCCGGTGCCGAGGCCGCTCAATTGGTCGTAGACAGCTCTAGCACCGCTTAAACGCACGTACGCGCTGTCCCCCGCGTTTTAACCGCCAAGGGGATTACTCCCTAGTCTCCAGGCACGTGTCATCAAGGCCAATCCTGTGAT
DNA 2: ATCACAGGATTGGCCTTGATGACACGTGCCTGGAGACTAGGGAGTAATCCCCTTGGCGGTTAAAACGCGGGGGACAGCGCGTACGTGCGTTTAAGCGGTGCTAGAGCTGTCTACGACCAATTGAGCGGCCTCGGCACCGGGATTCTCCAGGAT
modifications: reconstituted with mouse histones H2A, H2B, H3.3 and H4
B2: 15 (nucleosome)
DNA 1: ATCCTGGAGAATCCCGGTCAAGGCCACGCTCAATTGGTCGTAGACAGCTCTAGCACCGCTTAAACGCACGTACGCGCTGTCCCCCGCGTTTTAACCGCCAAGGGGATTACTCCCTAGTCTCCAGGCACGTGTCAGATATATACATCCTGTGAT
DNA 2: ATCACAGGATGTATATATCTGACACGTGCCTGGAGACTAGGGAGTAATCCCCTTGGCGGTTAAAACGCGGGGGACAGCGCGTACGTGCGTTTAAGCGGTGCTAGAGCTGTCTACGACCAATTGAGCGTGGCCTTGACCGGGATTCTCCAGGAT
modifications: reconstituted with mouse histones H2A, H2B, H3.3 and H4
B3: 127 (nucleosome)
DNA 1: ATCCTGGAGAATCCCGGTGCCGAGGCCGCTCAATTGGTCGTAGACAGCTCTAGCACCGCTTAAACGCACGTACGCGCTGTCCCCCGCGTTTTAACCGCCAAGGGGATTACTCCCTAGTCTCCAGGCACGTCAAGGCCATATACATCCTGTGAT
DNA 2: ATCACAGGATGTATATGGCCTTGACGTGCCTGGAGACTAGGGAGTAATCCCCTTGGCGGTTAAAACGCGGGGGACAGCGCGTACGTGCGTTTAAGCGGTGCTAGAGCTGTCTACGACCAATTGAGCGGCCTCGGCACCGGGATTCTCCAGGAT
modifications: reconstituted with mouse histones H2A, H2B, H3.3 and H4
B4: 128 (nucleosome)
DNA 1: B3 DNA 1 with C131T, A132C, G134A, C136G, A138C, T139A
DNA 2: B3 DNA 2 with A15T, T16G, G18C, C20T, T22G, G23A
modifications: reconstituted with mouse histones H2A, H2B, H3.3 and H4
B5: 129 (nucleosome)
DNA 1: B3 DNA 1 with C131G, A132T, A133C, G134A, G135A, C136G, C137G, A138C, T139C
DNA 2: B3 DNA 2 with A15G, T16G, G17C, G18C, C19T, C20T, T21G, T22A, G23C
modifications: reconstituted with mouse histones H2A, H2B, H3.3 and H4
B6: 133 (nucleosome)
DNA 1: B1 DNA 1 with T135G, C136T, A137C, G139A, C141G, A143C
DNA 2: B1 DNA 2 with T11G, G13C, C15T, T17G, G18A, A19C
modifications: reconstituted with mouse histones H2A, H2B, H3.3 and H4
B7: 130 (nucleosome)
DNA 1: ATCCTGGAGAATCCCGGTGCCGAGGCCGCTCAATTGGTCGTAGACAGCTCTAGCACCGCTTAAACGCACGTACGCGCTGTCCCCCGCGTTTTAACCGCCAAGGGGATTACTCCCTAGTCTCCAGGCACGTGTTCAAGGCCAACATCCTGTGAT
DNA 2: ATCACAGGATGTTGGCCTTGAACACGTGCCTGGAGACTAGGGAGTAATCCCCTTGGCGGTTAAAACGCGGGGGACAGCGCGTACGTGCGTTTAAGCGGTGCTAGAGCTGTCTACGACCAATTGAGCGGCCTCGGCACCGGGATTCTCCAGGAT
modifications: reconstituted with mouse histones H2A, H2B, H3.3 and H4
B8: 131 (nucleosome)
DNA 1: B7 DNA 1 with T133C, C134T, A135C, G137A, C139G, A141C
DNA 2: B7 DNA 2 with T13G, G15C, C17T, T19G, G20A, A21G
modifications: reconstituted with mouse histones H2A, H2B, H3.3 and H4

Key:
[1] = biological target: NR5A2 wild type;histone octamer (Homo sapiens;, UniProt O00482;C0HKE1;Q6ZWY9;P84244;P62806 1-541;2-130;2-126;2-136;2-103, |); assay: SeEN-seq (EMSA of nucleosome library followed by sequencing); 0.8 uM human NR5A2; 20 mM Tris-HCl pH 7.5, 120 mM NaCl, 1 mM MgCl2, 10 uM ZnCl2, 1 mM DTT, 100 ug/ml BSA, room temperature, 30 min; 0.1 uM nucleosome library; high values mean tight binding
[2] = biological target: mouse Nr5a2 wild type;histone octamer (Mus musculus;, UniProt P45448;C0HKE1;Q6ZWY9;P84244;P62806 1-560;2-130;2-126;2-136;2-103, |); assay: SeEN-seq (EMSA of nucleosome library followed by sequencing); 1.2 uM mouse Nr5a2; 20 mM Tris-HCl pH 7.5, 120 mM NaCl, 1 mM MgCl2, 10 uM ZnCl2, 1 mM DTT, 100 ug/ml BSA, room temperature, 30 min; 0.1 uM nucleosome library; high values mean tight binding

Row | Binder | binding signal [1] | binding signal [2]
1 | B1 | 3.78 log2 enrichment (bound/unbound, relative to Widom 601) | 3.09 log2 enrichment (bound/unbound, relative to Widom 601)
2 | B2 | 1.12 log2 enrichment (bound/unbound, relative to Widom 601) | 1.33 log2 enrichment (bound/unbound, relative to Widom 601)
3 | B3 | 4.33 log2 enrichment (bound/unbound, relative to Widom 601) | 3.32 log2 enrichment (bound/unbound, relative to Widom 601)
4 | B4 | 5.29 log2 enrichment (bound/unbound, relative to Widom 601) | 4.1 log2 enrichment (bound/unbound, relative to Widom 601)
5 | B5 | 2.87 log2 enrichment (bound/unbound, relative to Widom 601) | 2.23 log2 enrichment (bound/unbound, relative to Widom 601)
6 | B6 | 4.27 log2 enrichment (bound/unbound, relative to Widom 601) | 3.65 log2 enrichment (bound/unbound, relative to Widom 601)
7 | B7 | 1.7 log2 enrichment (bound/unbound, relative to Widom 601) | 1.35 log2 enrichment (bound/unbound, relative to Widom 601)
8 | B8 | 3.61 log2 enrichment (bound/unbound, relative to Widom 601) | 3.22 log2 enrichment (bound/unbound, relative to Widom 601)
